ROMK mod: human ROMK K+ channel modulation, primary screen. 130,000 tested, 2% active. P48048. B-score at 10 µM. Tet-inducible ROMK, thallium flux fluorescence; actives lie on both sides. AID 1918;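 active means signal ratio slope over the read window, or its plate-corrected B-score, at least 3 SD from the plate mean, either direction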;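 further: B-score of the F/F0 ratio slope over 7 to 12 s after thallium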
WT yeast gro inh: growth inhibition of WT yeast, mitochondrial fusion screen; mitochondrial fusion phenotypic screen, WT strain; inhibition, % at 10 µM; 190,000 tested, 2.1% active; AID 1362; in the data active means inhibition above about 58%; tested in S. cerevisiae
L major viab: reduces viability of Leishmania major promastigotes. resazurin fluorescence viability. AID 1063. inhibition, % at 10 µM. 200,000 tested, 9% active; in the data active means inhibition above about 50%;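 further: promastigotes grown with compound for 44 hours at 28 °C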
m-calpain inh: calpain II (pig) inhibition | 220,000 tested, 0.37% active | AID 1236 | purified calpain II, fluorogenic peptide substrate, 30 min | inhibition, % at 16 µM;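 active means inhibition above about 50%, limit read from the data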
KCC2 mod: KCC2 (human) Cl- transport modulation. Q9H2X9. AID 1456. B-score of Tl+ flux slope (higher = more flux/activation; lower = inhibition) at 10 µM. 190,000 tested, 2.2% active. KCC2 cells, thallium flux FluoZin-2 fluorescence;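 active means thallium flux slope and its plate-corrected score both differing from the plate sample mean at a set confidence after two filtering rounds, in either direction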;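 further: slope of fluorescence scaled to starting intensity during 10 to 20 s after thallium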
KCC2 secondary: KCC2 (human) modulation, secondary assay; 3,700 tested, 15% active; shares compounds with KCC2 mod; HEK293-KCC2, thallium flux, FluoZin2 fluorescence; hits give high values; normalised thallium flux (F/F0 slope) at 10 µM;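 active means thallium flux slope above the same plate's solvent-only control mean plus 3 SD; inconclusive means the two replicate wells disagree; inactive means no significant difference from solvent-only control wells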
KCC2 bumet counter: thallium flux persisting under bumetanide in KCC2 cells, counter-screen secondary assay. shares compounds with KCC2 mod. HEK293-KCC2 + bumetanide/ouabain, thallium flux FluoZin2; hits give high values. normalized thallium flux at 10 µM. 3,700 tested, 49% active;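 active means thallium entry rate above the same plate's blocked-transporter control wells by more than 3 SD; inconclusive means the two repeat wells disagree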;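 further: raw slope of fluorescence over initial fluorescence between 10 and 20 s after thallium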
KCC2 secondary2: KCC2 (human) modulation, second secondary assay; shares compounds with KCC2 mod; 3,700 tested, 23% active; HEK293-KCC2, thallium flux FluoZin2 fluorescence; actives lie on both sides; F/F0 rise rate, 10–20 s post-thallium; AID 1715; normalized thallium flux at 10 µM;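 active means thallium flux slope more than 3 SD above or below the plate's solvent-only control mean, mostly below; inconclusive means the two repeat wells disagreed; inactive means no significant shift from solvent-only controls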
HEK293 Tl flux: counter-screen for KCC2 modulators: effect in parental HEK293 cells | shares compounds with KCC2 mod | thallium flux FluoZin2, ouabain; baseline-ratio fluorescence slope, 10–20 s after thallium | thallium flux rate (normalised fluorescence) at 10 µM | 3,700 tested, 46% active | AID 1716;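 active means thallium flux rate significantly above the same plate's solvent-only control wells, beyond their mean plus 3 SD; inconclusive means the two replicate wells gave conflicting results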
KCC2 retest ouab: modulates human KCC2 on retest with ouabain; shares compounds with KCC2 mod; HEK293-KCC2, thallium flux FluoZin2 fluorescence; bidirectional: low = inhibitor, high = activator; 3,700 tested, 48% active; raw Tl+ flux slope (below DMSO = inhibition, above = activation) at 10 µM;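 active means thallium flux slope beyond 3 SD from same-plate DMSO control mean in most replicates, usually higher, sometimes lower; inconclusive means repeat tests gave conflicting results; inactive means no significant difference from controls in most replicates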;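 further: slope of initial-normalized fluorescence between seconds 10 and 20 after thallium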
HEK counter2: acts in parental HEK cells, second KCC2 counter-screen. shares compounds with KCC2 mod. 3,700 tested, 33% active. thallium flux slope at 10 µM. HEK293 parental, thallium flux FluoZin-2 fluorescence slope. AID 1718;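 active means thallium flux slope above the same plate's solvent-control mean plus 3 SD in both duplicate wells; inconclusive means duplicate wells that disagreed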;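 further: run without ouabain in cells lacking the KCC2 cotransporter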
ROMK hit retest: confirmation of human ROMK potassium channel modulators. shares compounds with ROMK mod. ROMK thallium flux, fluorescence ratio; hits give low values. normalized thallium flux (F/F0 slope) at 10 µM. 3,000 tested, 54% active. AID 1917;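 active means Flux at 10 µM at least 3 SD below or above vehicle control mean in one or both replicates; inconclusive means no clear call, values can overlap the other calls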
Numbers stand for hits; 0 = inactive; ? = inconclusive; - = no result given. A selection: hits, their analogues and other compounds. The true share with any hit is near 12%.

SMILES	ROMK mod	WT yeast gro inh	L major viab	m-calpain inh	KCC2 mod	KCC2 secondary	KCC2 bumet counter	KCC2 secondary2	HEK293 Tl flux	KCC2 retest ouab	HEK counter2	others
O=C(NCCCN1CCOCC1)c1ccc(NC(=O)C2COc3ccccc3O2)cc1 (centres undefined)	0	0	0	0	0	-	-	-	-	-	-
O=C(O)CCCN(Cc1cccc(Br)c1)S(=O)(=O)c1ccc(Br)cc1	0	0	0	0	-5.5	0	0	0.029	0	0.012	0
c1ccc(C2=NNC(=NC3CC3)SC2)cc1	-	0	0	0	0	-	-	-	-	-	-
O=C(CSc1ccc(-c2cccs2)nn1)NCc1ccccc1Cl	0	0	0	0	0	-	-	-	-	-	-
COc1ccc2c(c1)c1nc3ccccc3nc1n2Cc1ccc(OC(C)C)c(OC)c1	-3.4	0	0	0	0	-	-	-	-	-	-	ROMK hit retest=0.057
Cc1ccc(C(=O)N/C(=C\c2ccc(-c3ccc([N+](=O)[O-])cc3)o2)C(=O)NC2CCS(=O)(=O)C2)cc1 (centres undefined)	-	0	0	0	0	-	-	-	-	-	-	ROMK hit retest=0.0474
O=C(CN(Cc1ccccc1)S(=O)(=O)c1cccc(C(F)(F)F)c1)NC1CCCCC1	-	0	0	0	0	-	-	-	-	-	-
COC(=O)c1cc(-c2ccccc2)sc1NC(=O)CN1C(=O)c2ccccc2C1=O	-	0	0	0	0	-	-	-	-	-	-
N#Cc1cccc(C(c2nnnn2CCc2ccccc2)N2CCN(C3CCCCC3)CC2)c1 (centres undefined)	-3.13	0	81.2	0	-	-	-	-	-	-	-	ROMK hit retest=0.0576
CC(=O)Nc1ccc(C(=O)N2CCCC2)cc1	-	0	0	0	-4.54	0	0	0	0	0	0
COc1ccc(S(=O)(=O)N(CCC(=O)O)Cc2ccccc2)cc1	0	0	0	0	-3.7	0	0	0.022	0	0.015	0
O=C(NCc1ccco1)/C(=C/c1cccnc1)NC(=O)c1cccc(Br)c1	0	0	0	0	0	-	-	-	-	-	-
COc1cccc(C(=O)C2CCCN(C(=O)c3cccc(C#CC(C)(C)O)c3)C2)c1 (centres undefined)	1.7	0	0	0	0	-	-	-	-	-	-	ROMK hit retest=0
CCc1cc2cc3c(cc2nc1SCC(=O)Nc1cc(C)on1)OCO3	-	0	0	0	0	-	-	-	-	-	-	ROMK hit retest=0
CCCCn1c(-c2csc(CCC)c2)n[nH]c1=S	0	73.0	0	0	37.2	?	0.0799	0.0442	0.0322	0.0408	0.0314
Cc1noc(C)c1S(=O)(=O)Nc1ccc(C(=O)NC2CCCCCC2)cc1	0	0	0	0	-4.21	?	0	0	0	0	0
C=C1CCC(C)C(C)(CCC2=CCOC2=O)C/C=C\C=C/1C(=O)O (centres undefined)	-	-	-	0	0	-	-	-	-	-	-
COCCOC(=O)C1=C(C)NC(=S)NC1/C=C/c1ccccc1 (centres undefined)	0	0	0	0	0	-	-	-	-	-	-
CC1CN(C(=O)c2cc3c(s2)CCC3)CC(C)O1 (centres undefined)	-	0	0	0	0	-	-	-	-	-	-	ROMK hit retest=0
CSC(=O)NC(=O)NC(=O)c1ccc([N+](=O)[O-])cc1	-	-	-	0	0	-	-	-	-	-	-
O=c1c2cccnc2[nH]c(=S)n1CCC1=CCCCC1	-	0	0	0	67.9	0.0413	0.16	0.0507	0.0745	0.0853	0.0471
O=C(O)/C=C/c1cn(Cc2ccccc2Cl)nc1-c1ccccc1	-	-	-	0	-5.08	0	0	0.0237	0	0.0115	0
CN(c1ccccc1)S(=O)(=O)c1cccc(NC(=O)CSc2ncn[nH]2)c1	0	0	0	0	0	-	-	-	-	-	-
Cc1ccc(/C=N\NC(=O)C2COc3cc4ccccc4cc3O2)o1 (centres undefined)	-	0	0	0	0	-	-	-	-	-	-
COc1cc(C(=O)NNC(=S)NC(=O)c2ccc(Cl)cc2)cc(OC)c1OC	0	0	0	0	13.5	0.0165	0.0282	0	0.0169	0.0332	0.012
SMILES	ROMK mod	WT yeast gro inh	L major viab	m-calpain inh	KCC2 mod	KCC2 secondary	KCC2 bumet counter	KCC2 secondary2	HEK293 Tl flux	KCC2 retest ouab	HEK counter2	others
O=C(Cn1c(=O)sc2ccccc21)Nc1ccccc1C(=O)O	-	0	0	0	0	-	-	-	-	-	-
Oc1ccccc1/C=N/Nc1nc2ccccc2o1	0	-	-	0	7.2	0	0.0124	0	0.012	?	0.016
CCCCCNc1nc(-c2ccccc2)nc(-n2ccnc2)n1	-	0	0	0	0	-	-	-	-	-	-	ROMK hit retest=0
O=C(NN1C(=O)C2CC=C(Cl)CC2C1=O)c1ccncc1 (centres undefined)	0	0	0	0	0	-	-	-	-	-	-
O=C(CSc1nc(-c2ccc(F)cc2)nc2c1Cc1ccccc1O2)Nc1ccc(C(=O)O)cc1	0	0	0	79.2	3.32	0	0.00741	0	0.0125	0.0242	0.012
COc1cnc(-c2ccccn2)nc1Sc1ccccc1	0	0	100	0	-	-	-	-	-	-	-	ROMK hit retest=?
CC(=O)NCCc1nc2ccccc2n1CCc1ccccc1	-	0	0	0	-	-	-	-	-	-	-
Cc1ccc(N=Cc2c(C)[nH]n(-c3ccccc3)c2=O)nc1	-	-	-	0	12.9	0	0.0204	0	0.0243	0.0259	0
CC1CN(CCCCOc2cccc(Oc3ccccc3)c2)CC(C)O1 (centres undefined)	0	0	0	0	0	-	-	-	-	-	-
Cc1nc2ccccc2c(=O)n1NC(=O)c1ccc(F)cc1Cl	-	0	0	0	0	-	-	-	-	-	-
CCC1=NN(C(=O)c2ccc(C)cc2)C(O)(c2ccc(Br)cc2)C1 (centres undefined)	-	0	0	0	0	-	-	-	-	-	-
Cc1ccc(NC(=O)CCc2nc3ccccc3s2)c(O)c1	0	0	0	0	0	-	-	-	-	-	-
CCN(C(=O)COC(=O)/C=C/c1c(C)nn(-c2ccccc2)c1C)C1CCS(=O)(=O)C1 (centres undefined)	-	-	-	0	0	-	-	-	-	-	-
CC1CCCN(C(=O)CSc2nnc(-c3c[nH]c4ccccc34)o2)C1 (centres undefined)	0	0	0	0	-3.8	0	0	?	0	?	0
Nc1ccc2c(c1)C(=O)Cc1ccccc1S2	0	0	0	0	-	-	-	-	-	-	-
O=C(N/N=C/c1ccc(-c2ccc(Br)cc2)o1)c1ccc2c(c1)OCO2	2	0	0	0	-	-	-	-	-	-	-	ROMK hit retest=0
CCN(C(=O)CSc1nnc(-c2ccncc2)n1Cc1ccccc1)C1CCS(=O)(=O)C1 (centres undefined)	0	0	0	0	0	-	-	-	-	-	-
Cc1ccc(NC(=O)CSc2ccc(-c3ccco3)nn2)cc1	-	0	0	0	-3.3	0	0	0.022	0	0	0

Bioassay records as filed in PubChem.
